In the supplement of paper PMC6555819:

What was measured:
Test in all cases: PBM binding z-score (relative to random genomic background probes); higher = stronger binding; sequences stand for … in GC…GCGATTGACAGCGTAGAATGAAGG
[1] = tested on: FXR:RXRa (NR concentration 270 nM, RXRa partner concentration 90 nM)
Outline: (§1)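 Random background probes are the reference for binding z-scores. These scores derive from regression-normalized fluorescence on custom Agilent 4×180K protein-binding microarrays incubated 1 h with ligand-free nuclear receptor dimers. Binding was detected with antibodies against each partner (one per run).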

[2] = tested on: LXRa:RXRa (NR concentration 270 nM, RXRa partner concentration 90 nM)
Outline: as §1

[3] = tested on: LXRa homodimer (NR concentration 270 nM)
Outline: as §1

[4] = tested on: LXRb:RXRa (NR concentration 270 nM, RXRa partner concentration 90 nM)
Outline: as §1

[5] = tested on: LXRb homodimer (NR concentration 270 nM)
Outline: as §1

[6] = tested on: PPARa:RXRa (NR concentration 270 nM, RXRa partner concentration 90 nM)
Outline: as §1

[7] = tested on: PPARg:RXRa (NR concentration 180 nM, RXRa partner concentration 90 nM)
Outline: as §1

[8] = tested on: PPARg:RXRa 270nM:90nM, anti-RXR (NR concentration 270 nM, RXRa partner concentration 90 nM)
Outline: as §1

[9] = tested on: PPARg:RXRa 30nM:10nM, anti-RXR (NR concentration 30 nM, RXRa partner concentration 10 nM)
Outline: as §1

[10] = tested on: PPARg:RXRa 90nM:30nM, anti-RXR (NR concentration 90 nM, RXRa partner concentration 30 nM)
Outline: as §1

[11] = tested on: PPARg:RXRa DBDmut IVT, anti-RXR (DBD mutation: RXRa K156A/R161A, NR concentration 270 nM, RXRa partner concentration 90 nM)
Outline: as §1

[12] = tested on: PPARg:RXRa IVT, anti-PPARg (NR concentration 270 nM, RXRa partner concentration 90 nM)
Outline: as §1

[13] = tested on: PPARg DBDmut:RXRa IVT, anti-PPARg (DBD mutation: PPARg1 K132A/R137A, NR concentration 270 nM, RXRa partner concentration 90 nM)
Outline: as §1

[14] = tested on: PPARg DBDmut IVT, anti-PPARg (DBD mutation: PPARg1 K132A/R137A, NR concentration 270 nM)
Outline: as §1

[15] = tested on: PPARg homodimer (NR concentration 180 nM)
Outline: as §1

[16] = tested on: PXR:RXRa (NR concentration 270 nM, RXRa partner concentration 90 nM)
Outline: as §1

[17] = tested on: PXR homodimer (NR concentration 270 nM)
Outline: as §1

[18] = tested on: RARa:RXR (NR concentration 270 nM, RXRa partner concentration 90 nM)
Outline: as §1

[19] = tested on: RARa homodimer (NR concentration 270 nM)
Outline: as §1

[20] = tested on: RARb:RXRa (NR concentration 270 nM, RXRa partner concentration 90 nM)
Outline: as §1

ACTAGCAGGCGAAGGGTCACTCAAGATTAGTCCG
PBM binding z-score [1]: 2.18
PBM binding z-score [2]: 2.19
PBM binding z-score [3]: 0.132
PBM binding z-score [4]: 2.12
PBM binding z-score [5]: -0.71
PBM binding z-score [6]: 3.72
PBM binding z-score [7]: 5.6
PBM binding z-score [8]: 5.62
PBM binding z-score [9]: 3.86
PBM binding z-score [10]: 6.27
PBM binding z-score [11]: -0.0679
PBM binding z-score [12]: 2.22
PBM binding z-score [13]: -0.671
PBM binding z-score [14]: -0.597
PBM binding z-score [15]: 1.88
PBM binding z-score [16]: 2.32
PBM binding z-score [17]: -0.24
PBM binding z-score [18]: 3.29
PBM binding z-score [19]: -0.0684
PBM binding z-score [20]: 3.31

CAAACTAGGTCAGGGTCAAAGTCGGTTTGTGCCA
PBM binding z-score [1]: 5.97
PBM binding z-score [2]: 4.32
PBM binding z-score [3]: 1.32
PBM binding z-score [4]: 4.16
PBM binding z-score [5]: 0.645
PBM binding z-score [6]: 6.05
PBM binding z-score [7]: 9
PBM binding z-score [8]: 7.43
PBM binding z-score [9]: 5.39
PBM binding z-score [10]: 7.73
PBM binding z-score [11]: 8.32
PBM binding z-score [12]: 8.36
PBM binding z-score [13]: 4.34
PBM binding z-score [14]: 3.17
PBM binding z-score [15]: 4.2
PBM binding z-score [16]: 4.81
PBM binding z-score [17]: 1.33
PBM binding z-score [18]: 5.35
PBM binding z-score [19]: 1.42
PBM binding z-score [20]: 4.47

CCTGCTAGGTCATGATCAGCTAATCTACAGTATG
PBM binding z-score [1]: 3.25
PBM binding z-score [2]: 2.63
PBM binding z-score [3]: 0.02
PBM binding z-score [4]: 1.94
PBM binding z-score [5]: -0.0541
PBM binding z-score [6]: 3.31
PBM binding z-score [7]: 2.28
PBM binding z-score [8]: 2.56
PBM binding z-score [9]: 0.674
PBM binding z-score [10]: 1.56
PBM binding z-score [11]: 4.52
PBM binding z-score [12]: 3.32
PBM binding z-score [13]: 0.5
PBM binding z-score [14]: 0.49
PBM binding z-score [15]: 0.98
PBM binding z-score [16]: 1.19
PBM binding z-score [17]: -0.328
PBM binding z-score [18]: 2.08
PBM binding z-score [19]: 0.216
PBM binding z-score [20]: 3.7

CCTATTTGGTCAAGGTCACACACGCTATAGGTAC
PBM binding z-score [1]: 4.34
PBM binding z-score [2]: 4.04
PBM binding z-score [3]: 2.64
PBM binding z-score [4]: 4.09
PBM binding z-score [5]: 1.47
PBM binding z-score [6]: 4.33
PBM binding z-score [7]: 3.07
PBM binding z-score [8]: 3.58
PBM binding z-score [9]: 1.55
PBM binding z-score [10]: 2.5
PBM binding z-score [11]: 2.33
PBM binding z-score [12]: 3.67
PBM binding z-score [13]: 1.27
PBM binding z-score [14]: 1.25
PBM binding z-score [15]: 3.05
PBM binding z-score [16]: 4.1
PBM binding z-score [17]: 2.06
PBM binding z-score [18]: 4.39
PBM binding z-score [19]: 2.51
PBM binding z-score [20]: 4.3

GATACAGGGTCAGCTAGAGGCTAGAGTATGGAAA
PBM binding z-score [1]: 4.9
PBM binding z-score [2]: 2.5
PBM binding z-score [3]: -0.262
PBM binding z-score [4]: 2.16
PBM binding z-score [5]: -0.533
PBM binding z-score [6]: 4.51
PBM binding z-score [7]: 3.64
PBM binding z-score [8]: 3.06
PBM binding z-score [9]: 0.467
PBM binding z-score [10]: 1.89
PBM binding z-score [11]: 0.581
PBM binding z-score [12]: 2.17
PBM binding z-score [13]: -0.0888
PBM binding z-score [14]: -0.495
PBM binding z-score [15]: 2.09
PBM binding z-score [16]: 2.29
PBM binding z-score [17]: -0.0961
PBM binding z-score [18]: 3.58
PBM binding z-score [19]: 1.14
PBM binding z-score [20]: 3.88

ACTAGTTTGTCAGCTGAGGTCACACACAATTCGG
PBM binding z-score [1]: 3.55
PBM binding z-score [2]: 3.38
PBM binding z-score [3]: 2.38
PBM binding z-score [4]: 3.67
PBM binding z-score [5]: 1.33
PBM binding z-score [6]: 3.71
PBM binding z-score [7]: 1.49
PBM binding z-score [8]: 2.21
PBM binding z-score [9]: 0.672
PBM binding z-score [10]: 1.86
PBM binding z-score [11]: 1.11
PBM binding z-score [12]: 2.31
PBM binding z-score [13]: 0.92
PBM binding z-score [14]: 1.54
PBM binding z-score [15]: 2.72
PBM binding z-score [16]: 4.87
PBM binding z-score [17]: 2.34
PBM binding z-score [18]: 4.4
PBM binding z-score [19]: 1.24
PBM binding z-score [20]: 3.28

GGTAGCAGGCCATTTGGGTCACTCAATGACGGGC
PBM binding z-score [1]: 0.428
PBM binding z-score [2]: 0.0822
PBM binding z-score [3]: -0.186
PBM binding z-score [4]: 0.118
PBM binding z-score [5]: -0.593
PBM binding z-score [6]: 1.49
PBM binding z-score [7]: 0.828
PBM binding z-score [8]: 0.694
PBM binding z-score [9]: -0.356
PBM binding z-score [10]: 0.275
PBM binding z-score [11]: 0.966
PBM binding z-score [12]: 2.81
PBM binding z-score [13]: -0.125
PBM binding z-score [14]: -0.507
PBM binding z-score [15]: 0.75
PBM binding z-score [16]: 0.505
PBM binding z-score [17]: -0.0413
PBM binding z-score [18]: 0.741
PBM binding z-score [19]: -0.36
PBM binding z-score [20]: 1.75

CCTTACGGGTCACTGACAGGGTATAGCATTTGGA
PBM binding z-score [1]: 4.47
PBM binding z-score [2]: 3.35
PBM binding z-score [3]: 0.0232
PBM binding z-score [4]: 2.72
PBM binding z-score [5]: -0.363
PBM binding z-score [6]: 4.64
PBM binding z-score [7]: 3.98
PBM binding z-score [8]: 4.07
PBM binding z-score [9]: 1.2
PBM binding z-score [10]: 2.69
PBM binding z-score [11]: 2.63
PBM binding z-score [12]: 3.31
PBM binding z-score [13]: 0.282
PBM binding z-score [14]: 0.192
PBM binding z-score [15]: 1.91
PBM binding z-score [16]: 2.87
PBM binding z-score [17]: -0.101
PBM binding z-score [18]: 3.64
PBM binding z-score [19]: 0.315
PBM binding z-score [20]: 3.73

TAGCCTAGGTCAGATCGGTCCAGTATACGCTATA
PBM binding z-score [1]: 1.8
PBM binding z-score [2]: 0.953
PBM binding z-score [3]: -0.475
PBM binding z-score [4]: 0.809
PBM binding z-score [5]: -0.111
PBM binding z-score [6]: 1.74
PBM binding z-score [7]: 0.543
PBM binding z-score [8]: 0.782
PBM binding z-score [9]: -0.239
PBM binding z-score [10]: 0.0897
PBM binding z-score [11]: 0.702
PBM binding z-score [12]: 1.74
PBM binding z-score [13]: -0.14
PBM binding z-score [14]: -0.564
PBM binding z-score [15]: -0.166
PBM binding z-score [16]: 2.34
PBM binding z-score [17]: -0.919
PBM binding z-score [18]: 0.948
PBM binding z-score [19]: -0.74
PBM binding z-score [20]: 2.78
